These results are taken from ChEMBL document CHEMBL3988442, “University of Dundee, Small-Polar-MMV Screening Library” (2021).

What all share (parameters): scale not given: direction of the effect not stated beside the values
The target in assay [1] is Protein translocase subunit SecA (Escherichia coli (strain K12)) (UniProt P10408). Briefly: Assay to Identify E. coli SecA ATPase Inhibitors. Type of assay: functional. The conditions noted are these: 30 µM.
In assay [2] the target is T1, Ubiquitin-activating enzyme e1, putative (Leishmania donovani (strain BPK282A1)) (UniProt E9BSI1).
T1 sequence (whole entry): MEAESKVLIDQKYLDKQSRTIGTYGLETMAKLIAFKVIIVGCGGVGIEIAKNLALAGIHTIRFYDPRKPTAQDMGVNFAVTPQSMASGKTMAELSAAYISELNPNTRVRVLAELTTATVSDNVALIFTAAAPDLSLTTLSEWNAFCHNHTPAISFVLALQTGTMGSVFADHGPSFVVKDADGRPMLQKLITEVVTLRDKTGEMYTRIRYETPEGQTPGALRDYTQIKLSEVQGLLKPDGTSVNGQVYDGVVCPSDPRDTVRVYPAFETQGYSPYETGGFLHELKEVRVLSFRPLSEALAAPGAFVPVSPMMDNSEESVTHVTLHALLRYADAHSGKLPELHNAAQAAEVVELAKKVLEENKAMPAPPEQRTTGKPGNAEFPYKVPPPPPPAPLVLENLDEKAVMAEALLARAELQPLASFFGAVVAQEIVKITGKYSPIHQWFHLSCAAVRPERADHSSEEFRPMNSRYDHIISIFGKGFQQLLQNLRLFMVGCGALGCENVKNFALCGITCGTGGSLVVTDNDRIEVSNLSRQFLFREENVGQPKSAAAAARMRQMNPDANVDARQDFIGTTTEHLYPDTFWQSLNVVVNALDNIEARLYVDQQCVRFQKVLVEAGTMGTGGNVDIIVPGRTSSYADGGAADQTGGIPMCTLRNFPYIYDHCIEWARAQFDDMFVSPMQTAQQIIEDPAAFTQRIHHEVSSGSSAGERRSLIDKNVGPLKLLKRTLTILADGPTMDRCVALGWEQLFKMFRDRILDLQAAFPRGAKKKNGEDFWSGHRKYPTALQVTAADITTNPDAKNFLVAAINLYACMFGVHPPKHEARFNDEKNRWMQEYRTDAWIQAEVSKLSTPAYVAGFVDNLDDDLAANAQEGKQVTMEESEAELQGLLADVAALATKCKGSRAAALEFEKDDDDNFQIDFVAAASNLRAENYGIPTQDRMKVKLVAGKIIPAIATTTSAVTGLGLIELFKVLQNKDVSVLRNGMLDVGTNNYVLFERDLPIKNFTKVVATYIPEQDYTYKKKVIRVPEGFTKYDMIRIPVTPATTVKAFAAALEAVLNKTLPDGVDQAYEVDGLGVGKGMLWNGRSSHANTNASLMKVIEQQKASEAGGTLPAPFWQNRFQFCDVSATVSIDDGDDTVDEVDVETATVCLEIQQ
In words: Leishmania donovani Ubiquitin Activating Enzyme (LdE1). The format is functional. The note with it: 30 µM.

Assay [3] deals with AMP-activated protein kinase, AMPK (Homo sapiens) (UniProt P54646+O43741+P54619+Q9UGJ0+Q9Y478+Q13131+Q9UGI9). Briefly: AMP-dependent Kinase enzyme assay. An in vitro enzyme assay that detects ADP turnover that is directly proportional to AMPK activity. This uses naive AMPK that is activated during the assay with MK-8722. Type of assay: functional. The conditions noted are these: 30 µM.

The target of assay [4] is Sialic acid-binding Ig-like lectin 9 (Homo sapiens) (UniProt Q9Y336). In words: Hs-Siglec9 ALPHAscreen SOP 20170721. The conditions noted are these: 10 µM.
The next assay relates to Trypanosoma cruzi. Briefly: Trypanosoma cruzi phosphomannomutase and mannose-1-phosphate guanylyltransferase assay. The format is functional. The note with it: 10 µM.
The target in assay [5] is T2, Arginase-2, mitochondrial (Homo sapiens) (UniProt P78540).
T2 sequence (whole entry): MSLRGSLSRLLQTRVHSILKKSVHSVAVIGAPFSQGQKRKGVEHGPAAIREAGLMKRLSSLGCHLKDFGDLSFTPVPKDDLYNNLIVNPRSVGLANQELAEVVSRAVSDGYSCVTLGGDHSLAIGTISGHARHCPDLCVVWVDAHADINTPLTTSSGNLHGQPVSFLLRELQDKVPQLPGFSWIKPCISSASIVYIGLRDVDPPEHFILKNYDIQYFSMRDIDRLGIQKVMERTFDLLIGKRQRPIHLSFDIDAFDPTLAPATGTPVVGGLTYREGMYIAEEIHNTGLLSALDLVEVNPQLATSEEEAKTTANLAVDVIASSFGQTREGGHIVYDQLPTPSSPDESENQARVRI
In words: in vitro enzyme assay to detect the production of urea directly proportional to the activity of Arginase II. Also: in the data most compounds retested in dose-response had high values. The format is functional. The conditions noted are these: 33.3 µM.

In assay [6] the target is T3, Proteasome subunit beta (Trypanosoma cruzi) (UniProt O96673).
T3 sequence (whole entry): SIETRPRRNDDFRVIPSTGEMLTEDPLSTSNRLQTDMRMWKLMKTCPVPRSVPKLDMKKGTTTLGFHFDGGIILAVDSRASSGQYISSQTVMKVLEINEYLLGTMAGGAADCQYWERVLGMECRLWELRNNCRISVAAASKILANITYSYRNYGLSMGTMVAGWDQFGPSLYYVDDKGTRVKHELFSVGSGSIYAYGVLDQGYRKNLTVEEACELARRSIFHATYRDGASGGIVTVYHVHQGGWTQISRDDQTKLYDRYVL
In words: Trypanosoma cruzi proteasome chymotrypsin-like activity (TcProtChymo) assay. Also: in the data most compounds retested in dose-response had high values. The conditions noted are these: 9.37 µM. Type of assay: functional.

The next assay is filed under the species Homo sapiens. In words: To identify inhibition of the IFN signalling (Jak-Stat) pathway via expression of an eGFP reporter gene under the control of an IFN-stimulated response element (ISRE) containing MxA promoter. Type of assay: functional. The note with it: 30 µM. On the technique in general: Reporter assays use an easily measured gene product as a stand-in for the process of interest.

Assay [7] deals with T4, Tyrosyl-tRNA synthetase, putative (Trypanosoma cruzi (strain CL Brener)) (UniProt Q4DSP6).
T4 sequence (whole entry): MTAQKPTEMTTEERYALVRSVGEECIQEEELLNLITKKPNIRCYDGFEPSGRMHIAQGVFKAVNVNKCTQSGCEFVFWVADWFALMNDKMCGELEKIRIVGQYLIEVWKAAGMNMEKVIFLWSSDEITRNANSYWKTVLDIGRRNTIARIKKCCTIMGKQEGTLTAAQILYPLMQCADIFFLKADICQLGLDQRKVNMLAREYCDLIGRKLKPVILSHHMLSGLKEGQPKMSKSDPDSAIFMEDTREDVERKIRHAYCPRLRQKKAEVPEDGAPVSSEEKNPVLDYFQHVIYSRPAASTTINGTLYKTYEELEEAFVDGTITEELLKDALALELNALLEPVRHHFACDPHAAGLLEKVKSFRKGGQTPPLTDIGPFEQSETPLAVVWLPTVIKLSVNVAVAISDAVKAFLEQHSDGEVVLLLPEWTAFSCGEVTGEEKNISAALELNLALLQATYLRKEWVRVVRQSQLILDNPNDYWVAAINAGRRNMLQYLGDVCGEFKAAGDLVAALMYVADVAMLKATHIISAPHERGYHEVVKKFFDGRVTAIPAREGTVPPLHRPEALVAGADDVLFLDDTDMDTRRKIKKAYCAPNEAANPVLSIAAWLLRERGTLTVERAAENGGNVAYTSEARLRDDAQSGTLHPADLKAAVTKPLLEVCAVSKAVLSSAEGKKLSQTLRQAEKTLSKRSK
In words: Trypanosoma cruzi tyrosyl tRNA synthetase (TcYRS) _High Tyrosine SOP. Also: in the data most compounds retested in dose-response had high values. The format is functional. The note with it: 30 µM.

In assay [8] the target is T4, Tyrosyl-tRNA synthetase, putative (Trypanosoma cruzi (strain CL Brener)). Briefly: Trypanosoma cruzi tyrosyl tRNA synthetase (TcYRS) SOP. Type of assay: functional. The conditions noted are these: 30 µM.
Assay [9] deals with Chromo domain-containing protein 1 (Saccharomyces cerevisiae (strain ATCC 204508 / S288c) (Baker's yeast)) (UniProt P32657). Briefly: ScCHD-1 Enzyme Inhibition Assay. Also: in the data most compounds retested in dose-response had high values. Type of assay: functional. The conditions noted are these: 30 µM.

Structures are written as SMILES. For some of these results: Results with a measured potency or affinity are listed apart.

Sequence of Sialic acid-binding Ig-like lectin 9 (Homo sapiens) (Q9Y336 whole entry): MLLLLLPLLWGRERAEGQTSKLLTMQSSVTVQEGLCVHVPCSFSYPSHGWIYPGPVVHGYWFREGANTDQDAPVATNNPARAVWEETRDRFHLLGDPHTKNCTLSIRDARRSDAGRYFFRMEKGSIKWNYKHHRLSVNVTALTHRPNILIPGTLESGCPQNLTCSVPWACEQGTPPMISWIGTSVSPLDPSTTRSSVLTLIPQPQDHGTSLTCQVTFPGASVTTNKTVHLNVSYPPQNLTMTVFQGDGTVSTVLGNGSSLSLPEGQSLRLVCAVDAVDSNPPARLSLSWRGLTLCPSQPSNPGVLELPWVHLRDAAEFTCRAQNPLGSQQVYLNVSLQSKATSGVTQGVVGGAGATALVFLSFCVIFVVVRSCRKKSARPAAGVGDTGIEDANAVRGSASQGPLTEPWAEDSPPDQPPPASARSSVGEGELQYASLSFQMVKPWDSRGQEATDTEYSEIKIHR
Sequence of Protein translocase subunit SecA (Escherichia coli (strain K12)) (P10408 whole entry): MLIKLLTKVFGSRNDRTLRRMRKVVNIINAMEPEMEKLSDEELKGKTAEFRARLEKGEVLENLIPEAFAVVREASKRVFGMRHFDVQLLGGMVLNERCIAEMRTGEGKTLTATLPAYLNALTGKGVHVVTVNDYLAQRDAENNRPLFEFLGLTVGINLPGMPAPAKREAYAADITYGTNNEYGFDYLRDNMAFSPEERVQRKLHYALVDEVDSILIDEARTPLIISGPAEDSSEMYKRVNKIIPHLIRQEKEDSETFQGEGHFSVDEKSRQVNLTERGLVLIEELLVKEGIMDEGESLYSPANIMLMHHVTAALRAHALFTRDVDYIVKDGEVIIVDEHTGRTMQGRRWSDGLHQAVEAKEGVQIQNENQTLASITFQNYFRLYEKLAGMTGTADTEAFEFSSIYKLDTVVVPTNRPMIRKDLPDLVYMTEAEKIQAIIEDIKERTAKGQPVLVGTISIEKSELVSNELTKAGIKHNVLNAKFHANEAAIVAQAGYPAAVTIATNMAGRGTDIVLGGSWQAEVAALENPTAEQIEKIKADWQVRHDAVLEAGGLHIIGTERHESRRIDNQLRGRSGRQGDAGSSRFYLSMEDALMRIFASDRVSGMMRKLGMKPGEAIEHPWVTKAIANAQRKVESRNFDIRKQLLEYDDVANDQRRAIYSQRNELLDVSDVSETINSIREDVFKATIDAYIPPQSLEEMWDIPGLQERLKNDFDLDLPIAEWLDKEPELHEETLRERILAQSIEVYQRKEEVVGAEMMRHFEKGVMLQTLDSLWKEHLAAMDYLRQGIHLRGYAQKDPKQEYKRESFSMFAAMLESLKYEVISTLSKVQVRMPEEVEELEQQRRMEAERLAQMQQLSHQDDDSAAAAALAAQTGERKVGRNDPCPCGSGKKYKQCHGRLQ
Sequence of Chromo domain-containing protein 1 (Saccharomyces cerevisiae (strain ATCC 204508 / S288c) (Baker's yeast)) (P32657 whole entry, the tested form may be a part): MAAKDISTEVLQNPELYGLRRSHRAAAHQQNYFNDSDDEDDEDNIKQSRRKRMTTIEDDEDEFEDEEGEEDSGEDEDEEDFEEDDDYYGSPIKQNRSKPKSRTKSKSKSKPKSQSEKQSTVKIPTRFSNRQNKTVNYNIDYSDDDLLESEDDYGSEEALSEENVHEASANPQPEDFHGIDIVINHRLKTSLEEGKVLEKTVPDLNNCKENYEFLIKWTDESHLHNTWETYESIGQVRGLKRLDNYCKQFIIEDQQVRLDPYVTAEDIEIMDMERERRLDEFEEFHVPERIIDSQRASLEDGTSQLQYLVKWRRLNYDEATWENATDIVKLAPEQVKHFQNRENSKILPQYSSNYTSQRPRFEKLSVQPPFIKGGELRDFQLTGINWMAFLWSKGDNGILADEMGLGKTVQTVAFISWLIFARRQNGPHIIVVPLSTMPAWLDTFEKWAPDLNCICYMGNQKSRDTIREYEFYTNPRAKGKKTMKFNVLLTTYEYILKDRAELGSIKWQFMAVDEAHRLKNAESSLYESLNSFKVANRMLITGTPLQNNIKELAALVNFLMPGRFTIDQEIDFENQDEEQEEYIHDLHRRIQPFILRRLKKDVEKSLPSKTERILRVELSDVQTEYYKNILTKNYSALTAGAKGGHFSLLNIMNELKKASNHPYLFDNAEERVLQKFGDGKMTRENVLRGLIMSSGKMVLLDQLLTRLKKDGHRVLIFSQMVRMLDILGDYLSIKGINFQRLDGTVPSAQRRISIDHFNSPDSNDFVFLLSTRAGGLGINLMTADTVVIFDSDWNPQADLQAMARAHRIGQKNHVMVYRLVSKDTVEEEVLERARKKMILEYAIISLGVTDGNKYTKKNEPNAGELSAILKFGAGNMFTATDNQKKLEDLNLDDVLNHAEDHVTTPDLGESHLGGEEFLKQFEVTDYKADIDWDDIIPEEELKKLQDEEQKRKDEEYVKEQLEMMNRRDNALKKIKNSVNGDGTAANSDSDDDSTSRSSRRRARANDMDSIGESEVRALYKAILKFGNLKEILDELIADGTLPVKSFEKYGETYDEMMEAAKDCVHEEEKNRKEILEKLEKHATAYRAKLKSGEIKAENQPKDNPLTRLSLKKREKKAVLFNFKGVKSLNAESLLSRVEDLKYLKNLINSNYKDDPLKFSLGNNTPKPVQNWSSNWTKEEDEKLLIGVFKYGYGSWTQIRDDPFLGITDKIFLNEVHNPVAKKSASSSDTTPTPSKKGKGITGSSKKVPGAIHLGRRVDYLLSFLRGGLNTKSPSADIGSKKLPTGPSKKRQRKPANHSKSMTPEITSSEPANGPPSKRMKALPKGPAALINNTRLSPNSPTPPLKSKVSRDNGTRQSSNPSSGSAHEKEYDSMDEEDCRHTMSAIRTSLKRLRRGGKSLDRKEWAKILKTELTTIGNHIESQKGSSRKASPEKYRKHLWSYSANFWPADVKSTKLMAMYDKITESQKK

Regarding `O=C1COC2(CCN(Cc3cccs3)CC2)CN1c1ccccc1`, the Percent Effect is -2.08% in assay [1]; 5.48% in assay [2]; 0.847% in assay [3]; 2.36% in assay [4]; -1.39% with Trypanosoma cruzi; -2.4% in assay [5]. The Percent Effect in assay [6] is 7.62%; in the assay filed under Homo sapiens, -0.737%; in assay [7], 3.12%; in assay [8] it was 3.7%; in assay [9], -0.651%.

Regarding `O=C(NCCOc1ncc(Cl)cc1Cl)c1ccncc1`, the Percent Effect in assay [1] was -9.07%; in [2], 0%; in [3] it was 3.95%; in assay [4], 4.2%; with Trypanosoma cruzi it was -5.27%; in assay [5], -1.67%. In addition, the Percent Effect was 9.72% in assay [6]; 14.8% in the assay listed under Homo sapiens; 7.92% in [7]; 8.54% in assay [8]; -3.07% in assay [9].

Regarding `Cc1noc2ncc(C(=O)NCC3CCN(C(C)C)C3)cc12` (stereo unspecified), the Percent Effect was -2.65% in assay [1]; 2.63% in [2]; 2.21% in assay [3]; 2.67% in assay [4]; -6.58% in the assay with Trypanosoma cruzi; 4.21% in assay [5]. Also, the Percent Effect was 4.34% in assay [6]; 4.5% in the assay listed under Homo sapiens; -0.49% in [7]; 4.88% in assay [8]; 3.24% in assay [9].

As to `CC1CCN(C(CNC(=O)CCn2cccn2)c2cccs2)CC1` (stereo unspecified), the Percent Effect in [1] was -0.447%; in [2], 13.3%; in assay [3], -0.997%; in assay [4], 10.3%; with Trypanosoma cruzi it was 2.82%; in [5], 8.85%. Besides, the Percent Effect in assay [6] was 26.5%; in the assay listed under Homo sapiens, 4.2%; in [7], 6.01%; in assay [8] it was 21%; in assay [9] it was -5.13%.

Take `CCN(CC)C(=O)c1ccc(-c2ccsc2)nc1C`: the Percent Effect in assay [1] was -1.54%; in assay [2] it was 6.94%; in assay [3], 5.62%; in assay [4], -7.86%; with Trypanosoma cruzi, -4.37%; in assay [5] it was -0.442%. Moreover, the Percent Effect is 25.3% in [6]; -1.98% in the assay filed under Homo sapiens; 4.21% in [7]; 5.13% in assay [8]; -1.47% in assay [9].

`Cc1nc(CN2CCCC2c2c(C)nn(C)c2Cl)no1` (stereo unspecified): the Percent Effect was -2.73% in [1]; 5.26% in assay [2]; -8.02% in assay [3]; -3% in assay [4]; -2.33% in the assay with Trypanosoma cruzi; -3.24% in assay [5]. For the same compound, the Percent Effect in assay [6] was -9.22%; in the assay listed under Homo sapiens, -11.3%; in assay [7] it was 3.45%; in assay [8], -1.24%; in [9], 6.8%.

Regarding `COC(=O)CCC(=O)N1CCC2(CN(Cc3cccc(F)c3)C2)C1`, the Percent Effect in [1] was -1.57%; in assay [2], 0%; in [3] it was 35.4%; in assay [4], 0.909%; in the assay with Trypanosoma cruzi, 1.54%; in assay [5], -52.5%. For the same compound, the Percent Effect in [6] was 1.71%; in the assay listed under Homo sapiens, -9.09%; in [7], -2.08%; in assay [8], -2.5%; in [9], -1.45%.

Consider `c1ccc(-c2ccc3nc(C4CCN(CC5CC5)CC4)nn3c2)cc1`, for which the Percent Effect in [1] was 4.34%; in assay [2] it was -5.48%; in assay [3], 2.06%; in assay [4], 4.55%; in the assay on Trypanosoma cruzi, 0.992%; in assay [5], 3.99%. The Percent Effect in assay [6] is 6.08%; in the assay filed under Homo sapiens it was -16.5%; in [7] it was 4.17%; in assay [8], 3.7%; in [9], 0.798%.

Regarding `CCCNC(=O)NC(=O)CN(CC(C)O)c1ccccc1` (stereo unspecified), the Percent Effect in assay [1] was -3.79%; in assay [2], 10.4%; in [3] it was 2.88%; in [4], -6.45%; in the assay on Trypanosoma cruzi, 6.95%; in assay [5], -0.632%. For the same compound, the Percent Effect in assay [6] was 6.22%; in the assay listed under Homo sapiens it was -9.46%; in assay [7] it was 5.71%; in [8], 9.41%; in [9], 2.09%.

On to `Cc1csc(NC(=O)CN(C)CC2CCCN2c2cccnn2)n1` (stereo unspecified), for which the Percent Effect is -4.27% in [1]; 0% in [2]; -8.12% in assay [3]; 2.96% in assay [4]; -6.05% with Trypanosoma cruzi; 5.42% in [5]. Also, the Percent Effect in assay [6] was 15.5%; in the assay filed under Homo sapiens it was 9.4%; in assay [7], 11.9%; in assay [8] it was 8.54%; in assay [9], -4.21%.

`Cc1nc(N2CCN(C(=O)c3ccccc3)CC2)c2c(n1)c(C)nn2C`: the Percent Effect in assay [1] was -0.87%; in assay [2], 12%; in assay [3] it was 3.25%; in [4] it was 0%; in the assay on Trypanosoma cruzi it was -0.393%; in [5] it was -12.8%. The Percent Effect is 12.9% in [6]; 25.6% in the assay listed under Homo sapiens; 6.35% in [7]; 10.3% in [8]; -10.1% in [9].
